Measurements as given in PubChem BioAssay (NCI).
About 83,000 compounds went through this panel and 20% of them were active in at least one assay; those are over-represented in the sample as a whole.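 Each cell line was grown in a 96-well plate and treated with one concentration of compound for 48 hours. Values below 10 were considered active.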 A number with no mark means an inactive call. Active and inactive are the calls of the source.

test system: A549/ATCC NSCLC; test: NCI-60 one-dose screen, 48 h (100 = growth as untreated, 0 = no growth, -100 = all killed); conditions: 10 µM unless noted

Row | Compound | growth
1 | CC(=O)N1N=C(c2ccc(Cl)cc2)CC1c1cn(-c2ccccc2)nc1-c1ccc([N+](=O)[O-])cc1 (stereo unspecified) | 108%
2 | Cc1c([C@H](C(Cl)Cl)[C@H](O)[C@H]2C[C@H](C)C(=O)O2)ccc2c1C(=O)[C@H]1[C@H]2C[C@@H](Br)[C@@]23O[C@@H](CO[C@H]2O)CC13C (stereo partly specified) | -1.06% (active)
3 | COc1cc2oc(-c3ccc(NC(=O)c4ccccc4)cc3)cc(=O)c2c(OC)c1OC | 80.3%
4 | N#Cc1c(N)nc(Nc2nc3ccccc3[nH]2)nc1-c1ccc(Cl)cc1 | 105%
5 | COc1cc(N)c2nccc(C)c2c1OC | 117%
6 | COc1cc(OC)c2c(=O)cc(-c3ccccc3)oc2c1 | 96.7%
7 | C/C=C(/C)C(=O)OC1C=C(CO)C(=O)C(OC(=O)/C(C)=C\C)C1C(C)C (stereo unspecified) | -9.36% (active)
8 | Cc1nn(-c2ccccc2)c(N)c1N=C1NC(=O)/C(=C/c2ccc(Cl)cc2)S1 | 80.6%
9 | COCC(=O)NNc1[nH]c(-c2ccc(OC)cc2)cc1C#N | 112%
10 | Cc1ncc(C(=O)Nc2ccc(CN3CCN(C)CC3)c(C(F)(F)F)c2)cc1C#Cc1cnc(NC2CC2)c2ncccc12 | -91.5% (active)
11 | CCCOC(=O)c1c(C)n(C)c2scc[n+]12 | 62.9%
12 | Cc1ccc2c(O)c(O)cc(NC(C)CCCN)c2n1 (stereo unspecified) | 84.6%
13 | CC(=O)N(N=O)c1ccc([N+](=O)[O-])cc1Cl | 61.7%
14 | Cc1ccc2c(c1)C(=O)CCS2 | 97.2%
15 | O=C(O)/C(Br)=C/c1c[nH]c2ccc(Br)cc12 | 117%
16 | COc1ccc(-n2nnnc2-c2cn[nH]c2C(F)(F)F)cc1 | 104%
17 | COc1ccc(C2C3(C#N)C(N)=NC(=C(C#N)C#N)C23C#N)cc1OC (stereo unspecified) | 107%
18 | CCOC(=O)c1cc(-c2ccc(OC)cc2)[nH]c1NNC(=O)CCOC | 99.9%
19 | O=C(NCCCl)Nc1nccnc1OCc1ccc(F)cc1 | 102%
20 | CC1=C(C)C(=O)C(C(C)C2=C(C)C(=O)C(C)=C(C)C2=O)=C(C)C1=O | 102%
21 | COc1cc(NC(C)CCCN)c2nccc(C)c2c1OC (stereo unspecified) | 144%
22 | COc1cc2c(c(OC)c1OC)C(=O)CC(c1cccc(C(=O)Nc3cccc(Br)c3)c1)O2 (stereo unspecified) | 77.9%

test system: 786-0 renal; test: as above; conditions: 10 µM unless noted

Row | Compound | growth
23 | COc1cc(NC(=O)CSc2nc3ccc(Cl)cc3c(=O)n2-c2ccc(F)cc2)cc(OC)c1OC | 75.2%
24 | Cc1ccc(C(=O)Nc2ccc(CN3CCN(C)CC3)c(C(F)(F)F)c2)cc1C#Cc1cnc(N)c2ccc(F)cc12 | -85.3% (active)
25 | FC(F)(F)c1cccc(-c2[nH]ncc2-c2nnnn2-c2ccccc2)c1 | 58.2%
26 | COc1cc(CCNc2cnc3cc(N)cc(N)c3n2)cc(OC)c1 | 101%
27 | CCOC(=O)CNS(=O)(=O)CC(=O)c1ccccc1 | 97.5%
28 | O=C(Nc1ccc(Cl)cn1)C1(c2ccccc2)CCCCC1 | 97.5%
29 | Brc1c(-c2ccncc2)nc2n1CCS2 | 26.3%
30 | O=C(Nc1cccc(Cn2c(=O)[nH]c3ccc(Oc4ncccn4)cc3c2=O)c1)c1ccc(Cl)cc1 | 70.5%
31 | CC(=O)c1cc(Nc2cc(C)nc(N)n2)cc(C(C)=O)c1 | 95.3%
32 | O=C(Nc1cccc(Cn2c(=O)[nH]c3ccc(Oc4ncccn4)cc3c2=O)c1)c1cc(Cl)cc(Cl)c1 | 72.6%
33 | C=C1CCC2C3(C)COC(c4ccccc4)OC3CCC2(C)C1C/C=C1/C(=O)OCC1O (stereo unspecified) | 91%
34 | CC(C)(C)OC(=O)N1C/C(=C\c2ccccc2)C(=O)/C(=C/c2ccccc2)C1 | 81.6%
35 | Nc1cc(N)c2nc(-c3ccccc3)c(NCCc3ccc(Cl)c(Cl)c3)nc2c1 | -97.9% (active)
36 | O=C(Nn1cnc2ccccc21)N1CCCC1 | 80.3%
37 | O=C(Nc1cccc(Cn2c(=O)[nH]c3ccc(Oc4ncccn4)cc3c2=O)c1)c1cccc(F)c1 | 65.6%
38 | O=C1NCCN1/N=C/c1c(Cl)nc2n1CCS2 | 90%
39 | CC(=O)N1N=C(c2ccc(Cl)cc2)CC1c1cn(-c2ccccc2)nc1-c1ccc([N+](=O)[O-])cc1 (stereo unspecified) | 104%
40 | Cc1c([C@H](C(Cl)Cl)[C@H](O)[C@H]2C[C@H](C)C(=O)O2)ccc2c1C(=O)[C@H]1[C@H]2C[C@@H](Br)[C@@]23O[C@@H](CO[C@H]2O)CC13C (stereo partly specified) | 40.1%
41 | CCCCCC(=C/c1ccccc1)/C=N/N=C(N)N | -65.4% (active)
42 | COc1cc2oc(-c3ccc(NC(=O)c4ccccc4)cc3)cc(=O)c2c(OC)c1OC | 90.4%

Row | Compound | growth
43 | COc1cc(N)c2nccc(C)c2c1OC | 103%
44 | Cc1ccc(C(=O)NN)cc1 | 106%
45 | COc1cc(OC)c2c(=O)cc(-c3ccccc3)oc2c1 | 49%
46 | C/C=C(/C)C(=O)OC1C=C(CO)C(=O)C(OC(=O)/C(C)=C\C)C1C(C)C (stereo unspecified) | -88.6% (active)
47 | Cc1nn(-c2ccccc2)c(N)c1N=C1NC(=O)/C(=C/c2ccc(Cl)cc2)S1 | 94.7%
48 | COCC(=O)NNc1[nH]c(-c2ccc(OC)cc2)cc1C#N | 95.3%
49 | Cc1ncc(C(=O)Nc2ccc(CN3CCN(C)CC3)c(C(F)(F)F)c2)cc1C#Cc1cnc(NC2CC2)c2ncccc12 | -85.2% (active)
50 | CCCOC(=O)c1c(C)n(C)c2scc[n+]12 | 62.9%
51 | Cc1ccc2c(O)c(O)cc(NC(C)CCCN)c2n1 (stereo unspecified) | 95.8%
52 | CC(=O)N(N=O)c1ccc([N+](=O)[O-])cc1Cl | 74.1%
53 | Cc1ccc2c(c1)C(=O)CCS2 | 101%
54 | O=C(O)/C(Br)=C/c1c[nH]c2ccc(Br)cc12 | 101%
55 | COc1ccc(-n2nnnc2-c2cn[nH]c2C(F)(F)F)cc1 | 106%
56 | COc1ccc(C2C3(C#N)C(N)=NC(=C(C#N)C#N)C23C#N)cc1OC (stereo unspecified) | 99.5%
57 | CCOC(=O)c1cc(-c2ccc(OC)cc2)[nH]c1NNC(=O)CCOC | 84.3%
58 | O=C(NCCCl)Nc1nccnc1OCc1ccc(F)cc1 | 89%
59 | CC1=C(C)C(=O)C(C(C)C2=C(C)C(=O)C(C)=C(C)C2=O)=C(C)C1=O | 88.1%
60 | COc1cc(NC(C)CCCN)c2nccc(C)c2c1OC (stereo unspecified) | 98.8%
61 | COc1cc2c(c(OC)c1OC)C(=O)CC(c1cccc(C(=O)Nc3cccc(Br)c3)c1)O2 (stereo unspecified) | 84%
